The values that follow come from PubChem BioAssay (NCI).

The nature of test [1]: NCI Yeast Anticancer Drug Screen. Data for the rad50 strain (AID 155).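 Note: 0% = growth of vehicle-only cultures of the same strain.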 To be noted: S. cerevisiae rad50 strain growth inhibition, hits give high values. Summed up:
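DNA repair mutant yeast, compound exposure, growth read-out; inhibition is taken relative to vehicle.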

A short description of test [2]: NCI Yeast Anticancer Drug Screen. Data for the mec2-1 strain (AID 157). To be noted: S. cerevisiae mec2-1 strain, hits give high values. The essentials: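 Mutant yeast (mec2-1) grown with compound; growth inhibition relative to vehicle control reported.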
A short description of test [3]: NCI Yeast Anticancer Drug Screen. Data for the sgs1 mgt1 strain (AID 161).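 Note: 0% = growth of cultures given vehicle only.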 To be noted: S. cerevisiae sgs1 mgt1 strain, hits give high values. Summed up:
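Yeast cells carrying a defined DNA-repair defect were exposed to test compounds. Growth inhibition was measured relative to vehicle-treated controls.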

Test [4] can be described thus: NCI Yeast Anticancer Drug Screen. Data for the cln2 rad14 strain (AID 165).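 Note: 0% = growth equal to vehicle treated cultures.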 To be noted: S. cerevisiae cln2 rad14 strain, hits give high values. Summed up: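 Readout is yeast growth inhibition versus vehicle-treated controls, using a strain with cln2 and rad14 alterations exposed to compound.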
The nature of test [5]: NCI Yeast Anticancer Drug Screen. Data for the bub3 strain (AID 167). The conditions noted are these: S. cerevisiae bub3 mutant strain, hits give high values. Summed up: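 In this screen, a yeast mutant lacking normal mitotic checkpoint function is challenged with compound. Relative growth versus vehicle gives the inhibition value.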
Test [6] can be described thus: NCI Yeast Anticancer Drug Screen. Data for the mlh1 rad18 strain (AID 175). The conditions noted are these: S. cerevisiae mlh1 rad18 strain growth inhibition, hits give high values. Summed up: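 Genetically defined yeast (DNA repair-deficient) exposed to compounds; growth inhibition determined relative to vehicle.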
[7] abbreviates: at 5.0 µM (retest, dose inferred, filed as 0.5).
The mark [8] stands for this setting: at 50.0 µM (retest, dose inferred, filed as 5.0).

The panel holds about 79,000 compounds, 15% with a hit somewhere; the sample as a whole holds those more often. A number with no mark means an inactive call. Calls of active or inactive are those of the source. Cut-off read from the data, not from the text of the source: active = growth inhibition above about 70%; inactive = the rest.

Consider `CC1(C)C(=O)N(CCCCCCN2C(=O)C(C)(C)c3ccccc32)c2ccccc21`, for which the growth inhibition in test [1] (setting [7]) is 20%; in test [1] (setting [8]), 20%; in test [1] (at 50.0 µM) it was 79.5% (active); in test [2] (setting [7]), 4%; in test [2] (setting [8]), 4%; in test [2] (at 50.0 µM), 78% (active). The growth inhibition is 5% in test [3] (setting [7]); 5% in test [3] (setting [8]); 81.5% (active) in test [3] (at 50.0 µM); -11% in test [4] (setting [7]); -11% in test [4] (setting [8]); 83.5% (active) in test [4] (at 50.0 µM). Further, the growth inhibition was 12% in test [5] (setting [7]); 12% in test [5] (setting [8]); 73.2% (active) in test [5] (at 50.0 µM); 3% in test [6] (setting [7]); 3% in test [6] (setting [8]); 78.5% (active) in test [6] (at 50.0 µM).

Regarding `CCCCCCCC(CC(=O)O)OC(=O)CC(CCCCCCC)OC1OC(C)C(O)C(O)C1OC1OC(C)C(O)C(O)C1O` (stereo not given), the growth inhibition is -62% in test [1] (setting [7]); 68% in test [1] (setting [8]); 87.2% (active) in test [1] (at 50.0 µM); -26% in test [2] (setting [7]); -5% in test [2] (setting [8]); 91.8% (active) in test [2] (at 50.0 µM). Besides, the growth inhibition was -43% in test [3] (setting [7]); 55% in test [3] (setting [8]); 92.3% (active) in test [3] (at 50.0 µM); -42% in test [4] (setting [7]); 37% in test [4] (setting [8]); 82.3% (active) in test [4] (at 50.0 µM). Moreover, the growth inhibition in test [5] (setting [7]) was -47%; in test [5] (setting [8]) it was 96% (active); in test [5] (at 50.0 µM), 89.5% (active); in test [6] (setting [7]), -68%; in test [6] (setting [8]) it was 96% (active); in test [6] (at 50.0 µM) it was 84.2% (active).

As to `COc1ccc(C2c3cc4c(cc3OC(O)(CO)C2C(=O)O)OCO4)cc1` (stereo not given) (tested in a mixture with another compound), the growth inhibition is -6% in test [1] (setting [7]); 86% (active) in test [1] (setting [8]); 53.5% in test [1] (at 50.0 µM); -11% in test [2] (setting [7]); 75% (active) in test [2] (setting [8]); 81.3% (active) in test [2] (at 50.0 µM). Moreover, the growth inhibition in test [3] (setting [7]) was -6%; in test [3] (setting [8]) it was 40%; in test [3] (at 50.0 µM) it was 27.8%; in test [4] (setting [7]), -6%; in test [4] (setting [8]), 90% (active); in test [4] (at 50.0 µM) it was 37%. Also, the growth inhibition is -18% in test [5] (setting [7]); 95% (active) in test [5] (setting [8]); 87% (active) in test [5] (at 50.0 µM); -8% in test [6] (setting [7]); 89% (active) in test [6] (setting [8]); 81.8% (active) in test [6] (at 50.0 µM).

Consider `O=S(=O)(Sc1ccccc1)C(c1ccccc1)c1ccccc1`, for which the growth inhibition in test [1] (setting [7]) was 3%; in test [1] (setting [8]), 72% (active); in test [1] (at 50.0 µM), -21.6%; in test [2] (setting [7]) it was 2%; in test [2] (setting [8]), 71% (active); in test [2] (at 50.0 µM), -1.25%. The growth inhibition in test [3] (setting [7]) was 2%; in test [3] (setting [8]), 66%; in test [3] (at 50.0 µM), 14.1%; in test [4] (setting [7]), 1%; in test [4] (setting [8]), 28%; in test [4] (at 50.0 µM), -12.8%. Also, the growth inhibition in test [5] (setting [7]) was -4%; in test [5] (setting [8]) it was 97% (active); in test [5] (at 50.0 µM) it was 62%; in test [6] (setting [7]) it was 4%; in test [6] (setting [8]), 72% (active); in test [6] (at 50.0 µM) it was 6.85%.

On to `COC([C@@H](OC(=O)c1ccccc1)[C@H](OC(=O)c1ccccc1)C(O)COC(=O)c1ccccc1)n1cc(C)c(=O)[nH]c1=O` (stereo not given in full), for which the growth inhibition in test [1] (setting [7]) is -8%; in test [1] (setting [8]), 26%; in test [1] (at 50.0 µM), 17.1%; in test [2] (setting [7]) it was -8%; in test [2] (setting [8]) it was 18%; in test [2] (at 50.0 µM), 49.5%. The growth inhibition in test [3] (setting [7]) is 4%; in test [3] (setting [8]), 33%; in test [3] (at 50.0 µM), 65.5%; in test [4] (setting [7]), 8%; in test [4] (setting [8]) it was 57%; in test [4] (at 50.0 µM), 53.5%. Moreover, the growth inhibition in test [5] (setting [7]) was -19%; in test [5] (setting [8]), 28%; in test [5] (at 50.0 µM), 71.8% (active); in test [6] (setting [7]), -3%; in test [6] (setting [8]) it was 69%; in test [6] (at 50.0 µM) it was 67.3%.

With `CC(CN1CCCCCCC1)C(c1ccccc1)c1ccccc1` (stereo not given), the growth inhibition was 2% in test [1] (setting [7]); 81% (active) in test [1] (setting [8]); 66.3% in test [1] (at 50.0 µM); -3% in test [2] (setting [7]); 76% (active) in test [2] (setting [8]); 61.8% in test [2] (at 50.0 µM). For the same compound, the growth inhibition was 7% in test [3] (setting [7]); 98% (active) in test [3] (setting [8]); 94.1% (active) in test [3] (at 50.0 µM); -5% in test [4] (setting [7]); 73% (active) in test [4] (setting [8]); 96.2% (active) in test [4] (at 50.0 µM). Further, the growth inhibition in test [5] (setting [7]) was -2%; in test [5] (setting [8]), 87% (active); in test [5] (at 50.0 µM), 98.5% (active); in test [6] (setting [7]) it was -3%; in test [6] (setting [8]), 89% (active); in test [6] (at 50.0 µM), 86.5% (active).

For the compound `O=C(c1cccnc1)N(C1CCCCC1)C1CCCCC1`, the growth inhibition in test [1] (setting [7]) was 3%; in test [1] (setting [8]), 4%; in test [1] (at 50.0 µM), 2.25%; in test [2] (setting [7]), -2%; in test [2] (setting [8]), 8%; in test [2] (at 50.0 µM), -6.85%. Moreover, the growth inhibition in test [3] (setting [7]) is 2%; in test [3] (setting [8]), 6%; in test [3] (at 50.0 µM), 3.4%; in test [4] (setting [7]), 1%; in test [4] (setting [8]) it was 9%; in test [4] (at 50.0 µM), 11.8%. In addition, the growth inhibition was 1% in test [5] (setting [7]); 12% in test [5] (setting [8]); 0.35% in test [5] (at 50.0 µM); -10% in test [6] (setting [7]); 6% in test [6] (setting [8]); -2.25% in test [6] (at 50.0 µM).

Turning to `CCCCCCCCCCCc1ccn[nH]1`, the growth inhibition in test [1] (setting [7]) is -7%; in test [1] (setting [8]), 98% (active); in test [1] (at 50.0 µM), 98.4% (active); in test [2] (setting [7]), 3%; in test [2] (setting [8]), 99% (active); in test [2] (at 50.0 µM) it was 99.3% (active). Further, the growth inhibition in test [3] (setting [7]) was 9%; in test [3] (setting [8]) it was 99% (active); in test [3] (at 50.0 µM), 99.3% (active); in test [4] (setting [7]) it was -18%; in test [4] (setting [8]), 99% (active); in test [4] (at 50.0 µM) it was 98.3% (active). Also, the growth inhibition in test [5] (setting [7]) is 14%; in test [5] (setting [8]), 98% (active); in test [5] (at 50.0 µM), 99% (active); in test [6] (setting [7]), -3%; in test [6] (setting [8]), 98% (active); in test [6] (at 50.0 µM), 98.9% (active).

As for `COc1cc2c(c(-c3cn(C)c4ccccc34)c1OC)OCO2`, the growth inhibition is 4% in test [1] (setting [7]); 24% in test [1] (setting [8]); 36.2% in test [1] (at 50.0 µM); 0% in test [2] (setting [7]); 54% in test [2] (setting [8]); 15.3% in test [2] (at 50.0 µM). Moreover, the growth inhibition in test [3] (setting [7]) was 4%; in test [3] (setting [8]) it was 59%; in test [3] (at 50.0 µM) it was 86% (active); in test [4] (setting [7]), -1%; in test [4] (setting [8]) it was 1%; in test [4] (at 50.0 µM), -30.6%. In addition, the growth inhibition was 2% in test [5] (setting [7]); 78% (active) in test [5] (setting [8]); 84.5% (active) in test [5] (at 50.0 µM); 0% in test [6] (setting [7]); 35% in test [6] (setting [8]); 41.9% in test [6] (at 50.0 µM).

For the compound `CCOC(=O)C(=C=Cc1cccs1)C(=O)c1ccccc1`, the growth inhibition in test [1] (setting [7]) is 16%; in test [1] (setting [8]), 84% (active); in test [1] (at 50.0 µM), 87% (active); in test [2] (setting [7]), -14%; in test [2] (setting [8]), 95% (active); in test [2] (at 50.0 µM), 90.5% (active). Besides, the growth inhibition in test [3] (setting [7]) was 3%; in test [3] (setting [8]), 92% (active); in test [3] (at 50.0 µM), 90.8% (active); in test [4] (setting [7]), -10%; in test [4] (setting [8]), 91% (active); in test [4] (at 50.0 µM), 90.7% (active). In addition, the growth inhibition is -13% in test [5] (setting [7]); 97% (active) in test [5] (setting [8]); 89.8% (active) in test [5] (at 50.0 µM); -10% in test [6] (setting [7]); 94% (active) in test [6] (setting [8]); 83.9% (active) in test [6] (at 50.0 µM).
